What is called inhibition is the relative decrease from the control value, in per cent.

Structures are written as SMILES.

Drawing on ChEMBL document CHEMBL1961873, “Compounds: GSK PKIS; Assays: Nanosyn kinase panel” (2012), this text covers inhibition for seven molecules.

Assay [1] deals with T1, 3-phosphoinositide-dependent protein kinase 1 (Homo sapiens) (UniProt O15530).
T1 sequence (whole entry): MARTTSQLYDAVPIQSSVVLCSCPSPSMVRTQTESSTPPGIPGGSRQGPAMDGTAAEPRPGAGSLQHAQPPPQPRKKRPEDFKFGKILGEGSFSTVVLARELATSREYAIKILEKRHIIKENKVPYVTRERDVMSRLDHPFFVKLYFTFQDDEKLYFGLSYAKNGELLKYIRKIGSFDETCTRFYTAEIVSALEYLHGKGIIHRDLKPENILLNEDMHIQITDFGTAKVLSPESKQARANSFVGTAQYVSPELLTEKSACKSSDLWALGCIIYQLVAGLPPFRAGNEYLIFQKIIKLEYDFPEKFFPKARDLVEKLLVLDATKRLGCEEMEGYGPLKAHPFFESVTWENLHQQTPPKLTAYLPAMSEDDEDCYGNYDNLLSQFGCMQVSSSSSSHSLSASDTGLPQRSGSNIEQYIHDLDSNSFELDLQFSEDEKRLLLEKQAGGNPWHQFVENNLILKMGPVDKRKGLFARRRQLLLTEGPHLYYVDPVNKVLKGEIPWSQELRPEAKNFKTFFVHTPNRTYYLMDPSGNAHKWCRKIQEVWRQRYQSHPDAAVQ
Particulars: at 0.1 µM.

Assay [2] addresses cAMP-dependent protein kinase catalytic subunit alpha (Homo sapiens) (UniProt P17612). As to conditions: at 0.1 µM.
For assay [3] the target is unchanged. Particulars: at 1 µM.
In assay [4] the target is Protein kinase C alpha type (Homo sapiens) (UniProt P17252). As to conditions: at 0.1 µM.
Assay [5] has the same target. As to conditions: at 1 µM.
Assay [6] has as its target Protein kinase C beta type (Homo sapiens) (UniProt P05771). Particulars: at 0.1 µM.
The target is the same in assay [7]. Particulars: at 1 µM.
For assay [8], the target named is Protein kinase C eta type (Homo sapiens) (UniProt P24723). As to conditions: at 0.1 µM.
Sequence of Protein kinase C eta type (Homo sapiens) (P24723 whole entry): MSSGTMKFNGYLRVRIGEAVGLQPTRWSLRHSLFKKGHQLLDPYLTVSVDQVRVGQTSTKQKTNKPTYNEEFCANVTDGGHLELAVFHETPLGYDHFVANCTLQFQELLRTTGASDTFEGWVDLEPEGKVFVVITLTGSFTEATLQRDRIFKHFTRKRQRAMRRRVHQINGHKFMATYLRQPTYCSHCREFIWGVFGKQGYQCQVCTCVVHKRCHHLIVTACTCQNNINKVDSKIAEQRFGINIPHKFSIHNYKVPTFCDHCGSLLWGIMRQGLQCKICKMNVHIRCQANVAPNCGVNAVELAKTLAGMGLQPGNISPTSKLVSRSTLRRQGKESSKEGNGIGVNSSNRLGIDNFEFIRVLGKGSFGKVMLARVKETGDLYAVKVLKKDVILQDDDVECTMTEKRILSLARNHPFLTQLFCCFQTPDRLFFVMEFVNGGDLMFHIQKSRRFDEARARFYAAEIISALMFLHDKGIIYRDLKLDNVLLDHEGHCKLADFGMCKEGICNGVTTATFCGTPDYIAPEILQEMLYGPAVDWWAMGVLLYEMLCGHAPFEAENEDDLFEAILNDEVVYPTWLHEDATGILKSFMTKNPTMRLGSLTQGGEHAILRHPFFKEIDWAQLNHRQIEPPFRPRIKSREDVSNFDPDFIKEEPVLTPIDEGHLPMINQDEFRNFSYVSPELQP
Assay [9] shares this target. Particulars: at 1 µM.
The target in assay [10] is Protein kinase C gamma type (Homo sapiens) (UniProt P05129). Particulars: at 0.1 µM.
The target is the same in assay [11]. Particulars: at 1 µM.
Assay [12] deals with T2, Protein kinase C iota type (Homo sapiens) (UniProt P41743).
T2 sequence (whole entry): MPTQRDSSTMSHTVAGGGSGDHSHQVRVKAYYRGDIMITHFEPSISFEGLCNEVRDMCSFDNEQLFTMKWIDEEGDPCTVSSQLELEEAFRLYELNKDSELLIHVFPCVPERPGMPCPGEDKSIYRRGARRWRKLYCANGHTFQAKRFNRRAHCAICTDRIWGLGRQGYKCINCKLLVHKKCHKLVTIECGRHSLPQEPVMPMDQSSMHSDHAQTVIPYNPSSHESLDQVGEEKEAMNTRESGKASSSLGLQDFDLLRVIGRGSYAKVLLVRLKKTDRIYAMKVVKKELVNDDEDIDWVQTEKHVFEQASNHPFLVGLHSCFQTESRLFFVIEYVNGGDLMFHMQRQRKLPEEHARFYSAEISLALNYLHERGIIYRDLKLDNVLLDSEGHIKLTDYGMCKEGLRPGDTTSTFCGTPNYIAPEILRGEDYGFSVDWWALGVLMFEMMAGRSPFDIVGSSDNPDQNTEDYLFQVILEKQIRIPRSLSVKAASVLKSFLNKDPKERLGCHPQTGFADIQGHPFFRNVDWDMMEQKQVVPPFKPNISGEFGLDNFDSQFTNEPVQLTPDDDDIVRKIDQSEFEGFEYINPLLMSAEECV
As to conditions: at 0.1 µM.

The target in assay [13] is T2, Protein kinase C iota type (Homo sapiens). As to conditions: at 1 µM.
The target of assay [14] is Protein kinase C theta type (Homo sapiens) (UniProt Q04759). Particulars: at 0.1 µM.
Sequence of Protein kinase C theta type (Homo sapiens) (Q04759 whole entry, looked up): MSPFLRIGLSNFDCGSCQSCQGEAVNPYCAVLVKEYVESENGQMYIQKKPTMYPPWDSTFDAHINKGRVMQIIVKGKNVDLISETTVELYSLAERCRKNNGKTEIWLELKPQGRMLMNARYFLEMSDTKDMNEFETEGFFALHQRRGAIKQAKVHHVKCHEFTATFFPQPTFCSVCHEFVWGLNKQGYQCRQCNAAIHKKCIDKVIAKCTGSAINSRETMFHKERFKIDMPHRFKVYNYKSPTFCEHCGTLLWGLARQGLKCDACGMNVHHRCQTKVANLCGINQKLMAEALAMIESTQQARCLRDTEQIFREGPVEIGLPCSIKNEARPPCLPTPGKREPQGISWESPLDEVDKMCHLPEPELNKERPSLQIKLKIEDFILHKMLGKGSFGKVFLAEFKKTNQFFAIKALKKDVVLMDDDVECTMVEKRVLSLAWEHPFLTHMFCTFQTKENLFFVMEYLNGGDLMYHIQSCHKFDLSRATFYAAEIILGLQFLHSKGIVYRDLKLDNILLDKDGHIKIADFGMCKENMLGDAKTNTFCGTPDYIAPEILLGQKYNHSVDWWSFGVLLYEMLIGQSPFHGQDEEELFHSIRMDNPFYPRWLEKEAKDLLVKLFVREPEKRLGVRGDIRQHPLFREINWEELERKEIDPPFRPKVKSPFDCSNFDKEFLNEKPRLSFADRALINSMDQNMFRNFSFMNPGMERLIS
The target is the same in assay [15]. As to conditions: at 1 µM.
Assay [16] concerns the target Protein kinase C beta type (Homo sapiens) (UniProt P05771). Particulars: at 0.1 µM. This is another data set of the same source.
The target is the same in assay [17]. Particulars: at 1 µM. This is another data set of the same source.
For assay [18], the target named is T3, Serine/threonine-protein kinase D1 (Homo sapiens) (UniProt Q15139).
T3 sequence (whole entry): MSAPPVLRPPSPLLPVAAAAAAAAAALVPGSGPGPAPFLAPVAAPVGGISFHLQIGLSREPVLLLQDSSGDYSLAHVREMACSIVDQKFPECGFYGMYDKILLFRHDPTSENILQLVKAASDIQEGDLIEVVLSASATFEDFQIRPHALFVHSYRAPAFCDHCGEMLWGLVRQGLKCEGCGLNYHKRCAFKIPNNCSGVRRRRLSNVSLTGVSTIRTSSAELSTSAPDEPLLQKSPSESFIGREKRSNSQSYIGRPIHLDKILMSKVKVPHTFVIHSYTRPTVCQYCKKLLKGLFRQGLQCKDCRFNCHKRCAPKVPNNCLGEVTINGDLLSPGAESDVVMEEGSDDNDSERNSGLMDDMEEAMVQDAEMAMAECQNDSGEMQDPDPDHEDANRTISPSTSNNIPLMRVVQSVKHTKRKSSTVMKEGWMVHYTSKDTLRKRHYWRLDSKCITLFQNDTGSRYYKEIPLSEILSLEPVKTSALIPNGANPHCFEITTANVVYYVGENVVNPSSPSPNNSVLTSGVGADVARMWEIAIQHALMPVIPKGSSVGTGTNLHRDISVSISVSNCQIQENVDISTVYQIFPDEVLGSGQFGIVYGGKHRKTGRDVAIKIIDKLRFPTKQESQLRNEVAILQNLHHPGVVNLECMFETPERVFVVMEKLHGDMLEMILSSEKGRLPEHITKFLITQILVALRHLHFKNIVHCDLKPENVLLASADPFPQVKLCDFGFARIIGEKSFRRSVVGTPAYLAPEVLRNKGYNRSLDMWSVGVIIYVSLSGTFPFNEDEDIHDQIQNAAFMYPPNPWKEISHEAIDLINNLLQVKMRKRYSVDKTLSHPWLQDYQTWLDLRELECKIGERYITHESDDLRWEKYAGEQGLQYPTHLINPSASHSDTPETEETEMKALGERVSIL
Particulars: at 0.1 µM.

Assay [19] addresses T3, Serine/threonine-protein kinase D1 (Homo sapiens). Particulars: at 1 µM.
Assay [20] deals with T4, Serine/threonine-protein kinase D2 (Homo sapiens) (UniProt Q9BZL6).
T4 sequence (whole entry): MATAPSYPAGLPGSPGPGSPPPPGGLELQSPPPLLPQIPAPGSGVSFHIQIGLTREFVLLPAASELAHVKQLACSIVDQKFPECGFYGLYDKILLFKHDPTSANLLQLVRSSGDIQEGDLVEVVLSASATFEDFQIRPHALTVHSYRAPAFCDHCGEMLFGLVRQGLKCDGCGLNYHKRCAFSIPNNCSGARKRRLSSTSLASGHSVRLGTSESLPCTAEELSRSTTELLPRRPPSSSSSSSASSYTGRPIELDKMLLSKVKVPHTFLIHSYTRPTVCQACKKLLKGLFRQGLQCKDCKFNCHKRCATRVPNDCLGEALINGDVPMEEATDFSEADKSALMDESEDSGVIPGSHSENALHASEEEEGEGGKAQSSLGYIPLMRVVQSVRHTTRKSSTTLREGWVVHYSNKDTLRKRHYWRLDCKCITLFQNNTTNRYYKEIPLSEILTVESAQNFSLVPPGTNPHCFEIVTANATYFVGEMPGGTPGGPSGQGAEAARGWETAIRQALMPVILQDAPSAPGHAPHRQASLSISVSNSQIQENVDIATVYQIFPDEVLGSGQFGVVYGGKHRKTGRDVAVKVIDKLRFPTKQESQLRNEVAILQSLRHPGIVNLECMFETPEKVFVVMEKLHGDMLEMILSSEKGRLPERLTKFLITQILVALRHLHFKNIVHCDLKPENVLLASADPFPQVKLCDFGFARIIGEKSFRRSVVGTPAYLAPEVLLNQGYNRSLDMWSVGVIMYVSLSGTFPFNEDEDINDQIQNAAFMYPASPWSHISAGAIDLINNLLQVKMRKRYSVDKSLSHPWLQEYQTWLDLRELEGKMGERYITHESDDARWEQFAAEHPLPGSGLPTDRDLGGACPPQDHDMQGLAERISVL
As to conditions: at 0.1 µM.

Sequence of Protein kinase C beta type (Homo sapiens) (P05771 2-671 limits assumed): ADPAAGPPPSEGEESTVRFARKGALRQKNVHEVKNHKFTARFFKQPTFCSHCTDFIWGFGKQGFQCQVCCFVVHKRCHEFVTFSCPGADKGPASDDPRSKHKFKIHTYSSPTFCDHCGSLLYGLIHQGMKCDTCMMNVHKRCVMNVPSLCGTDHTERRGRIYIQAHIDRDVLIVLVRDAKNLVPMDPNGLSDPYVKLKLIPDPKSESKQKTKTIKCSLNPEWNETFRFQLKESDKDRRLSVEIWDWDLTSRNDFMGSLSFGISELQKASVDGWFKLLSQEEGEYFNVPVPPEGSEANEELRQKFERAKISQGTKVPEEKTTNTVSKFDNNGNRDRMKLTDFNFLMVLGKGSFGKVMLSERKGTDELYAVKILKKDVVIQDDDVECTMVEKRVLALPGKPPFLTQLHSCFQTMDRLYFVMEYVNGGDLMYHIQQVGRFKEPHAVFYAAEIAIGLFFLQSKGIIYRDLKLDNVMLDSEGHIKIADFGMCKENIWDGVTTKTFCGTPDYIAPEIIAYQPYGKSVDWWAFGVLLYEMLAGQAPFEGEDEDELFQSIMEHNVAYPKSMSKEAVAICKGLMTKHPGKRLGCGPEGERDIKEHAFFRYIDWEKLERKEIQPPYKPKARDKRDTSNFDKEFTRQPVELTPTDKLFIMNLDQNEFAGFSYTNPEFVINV

For the molecule `CS(=O)(=O)Nc1cccc(-c2ccc3c(NC(=O)C4CC4)n[nH]c3c2)c1`, the inhibition in assay [1] was -0.34%; in assay [2], 0.91%; in assay [3], 1.02%; in [4] it was 0.79%; in assay [5] it was 1.61%; in assay [6] it was -1.18%. Besides, the inhibition in [7] was -0.16%; in [8] it was 1.82%; in assay [9], 3.34%; in assay [10] it was 1.6%; in assay [11], 1.59%; in assay [12] it was 0.49%. Further, the inhibition in [13] was 0.91%; in assay [14], -0.5%; in [15] it was -0.76%; in assay [16] it was -0.25%; in [17], 0.61%; in [18], 0.96%. Also, the inhibition is 2.34% in assay [19] and 2.1% in assay [20].
For `CN(C)c1cc2c(Nc3ccc4c(cnn4Cc4ccccc4)c3)ncnc2cn1`, the inhibition in [1] was 2.47%; in assay [2], 1.45%; in assay [3] it was 1.92%; in [4], -0.01%; in assay [5], 0.82%; in [6], 0.49%. For the same molecule, the inhibition in assay [7] was 1.62%; in [8], -1.26%; in assay [9], 1.17%; in [10], 0.1%; in assay [11] it was -1.38%; in assay [12], 0.79%. Also, the inhibition in assay [13] was 1.74%; in assay [14] it was 0.5%; in [15] it was 0.28%; in assay [16] it was 0.51%; in [17] it was 0.93%; in assay [18], 2.68%. The results for the inhibition in [19] and in [20] were 5.12% and 3.3%, respectively.
Take `COC(=O)Nc1nc2cc(Oc3ccc(NC(=O)Nc4cccc(Br)c4)cc3)ccc2[nH]1`: the inhibition in assay [1] was 3.36%; in [2], 1.25%; in assay [3] it was 1.19%; in assay [4] it was 1.04%; in [5] it was 1.61%; in assay [6], -0.97%. In addition, the inhibition in [7] was 2.4%; in assay [8], -0.37%; in assay [9], 4.28%; in assay [10], -0.79%; in [11] it was 0.29%; in [12] it was 1.23%. Also, the inhibition in [13] was determined as 0.06%; in assay [14] it was 1.7%; in assay [15], 1.69%; in assay [16] it was 0.71%; in [17], 2.06%; in assay [18], 2.15%. The inhibition amounted to 4.31% in [19] and 4.58% in assay [20].
As to `CCn1c(-c2nonc2N)nc2c(C#CC(C)(C)O)nc(OCCNC)cc21`, the inhibition stood at 1.35% in [1]; 11.6% in assay [2]; 49.2% in assay [3]; 0.49% in assay [4]; 3.55% in [5]; 4.85% in [6]. Moreover, the inhibition in assay [7] was 29.9%; in assay [8], 78.9%; in assay [9], 95.4%; in assay [10], -2.02%; in [11] it was 8.19%; in assay [12], 0.89%. Further, the inhibition in assay [13] is 1.21%; in assay [14] it was 15.7%; in [15], 61.1%; in assay [16], 1.53%; in [17], 10.8%; in assay [18], 4.31%. Further, the values for the inhibition in assay [19] and in [20] were 12.9% and 4.9%, respectively.
With `Cc1ccc(Nc2ccnc(Nc3cccc(C(N)=O)c3)n2)cc1O`, the inhibition is 2.89% in assay [1]; -1.93% in assay [2]; -0.05% in assay [3]; -1.9% in [4]; 8.24% in assay [5]; 0.32% in assay [6]. Also, the inhibition in assay [7] came to 4.35%; in assay [8] it was 6.2%; in assay [9], 4.32%; in [10], 4.85%; in [11], 16.4%; in assay [12], 1.56%. The inhibition was -0.31% in assay [13]; 0.93% in assay [14]; 2.94% in assay [15]; 1.81% in assay [16]; 8.28% in [17]; -0.94% in assay [18]. Also, the inhibition in [19] was 12.1%; in assay [20], -0.15%.
Consider `N#Cc1c(NC(=O)c2ccccc2F)sc2c1CCCC2`, for which the inhibition in assay [1] was -1.52%; in assay [2], -0.5%; in assay [3], 0.91%; in assay [4], -0.76%; in assay [5] it was 1.15%; in [6], 0.38%. The inhibition is 1.07% in [7]; -2.89% in assay [8]; 1.15% in [9]; 0.73% in [10]; 0.15% in assay [11]; -1.48% in assay [12]. Moreover, the inhibition in assay [13] is -0.75%; in assay [14], -0.76%; in assay [15] it was -0.86%; in [16], -0.47%; in [17], 0.43%; in assay [18] it was -1.42%. Further, the inhibition was determined as 0.24% in assay [19] and 0.84% in assay [20].
With `NS(=O)(=O)c1cccc(-c2cc3ccncc3cc2OCc2ccccc2)c1`, the inhibition in [1] was 0.97%; in assay [2], 1.81%; in [3] it was 3.34%; in assay [4], 1.18%; in [5] it was 1.96%; in [6], -0.33%. For the same molecule, the inhibition in [7] came to 0.71%; in [8], 2.45%; in assay [9], 2.7%; in [10], 3.28%; in assay [11], 4.07%; in assay [12], 2.51%. Further, the inhibition came to 3.39% in [13]; 2.29% in assay [14]; 1.87% in [15]; 2.02% in [16]; 2.23% in assay [17]; 4.25% in assay [18]. Also, the inhibition in assay [19] was 7.09%; in [20] it was 5.29%.
